# Inconclusive results are not listed. A call without a number means that no potency is given here. Activity calls are given as the source filed them. The call rests on the fitted dose curve; in most records, active means well fitted cell-killing curve with a large enough effect in the repeat runs; inconclusive means weak or mixed curves, or effect the other way; inactive means flat fitted curve, though single readings scatter.
# Test: qHTS assay to identify small molecule antagonists of the constitutive androstane receptor (CAR) signaling pathway - cell viability counter screen (AID 1224837); further: nearly all actives have a fitted effect of over 45% in size
# Details: HepG2-CYP2B6-hCAR viability, CellTiter-Fluor, 23 h, co-treated with 50 nM CITCO; series mostly up to 92.4 µM
# Text: National Center for Advancing Translational Sciences [NCATS]
# NIH Chemical Genomics Center [NCGC]
# U.S. Environmental Protection Agency [EPA]
# National Institutes of Environmental Health Sciences [NIEHS]
# National Toxicology Program [NTP]
# U.S. Food and Drug Administration [FDA]
# The constitutive androstane receptor (CAR) is a nuclear receptor which regulates multiple drug metabolizing enzymes (DMEs) and transporters. Activating CAR will generally increase the transcription and subsequent translation of CYP2B6 and CYP3A4. These two DMEs represent about 50% of the drug metabolizing potential in the body. When CAR is deactivated, the metabolizing potential in the body will decrease, subsequently increasing the toxicity in the body or lowering the therapeutic potential of a pro-drug. Recently, there have also been studies performed indicating CARs role in energy metabolism and cancer therapy. Therefore, inhibiting CARs activity could have a potential effect on diabetes and cancer. Identifying environmental toxins and compounds which modulate CAR, through the use of the Tox21 10K compound collection, will be an important step in determining the toxicity and potential therapeutic effects these factors will have on the human body. To differentiate true CAR antagonists from cytotoxic substances, the assay is multiplexed with a cell viability assay.
# Tox21 Assay Protocol Summary:
# A double-stable (hCAR and CYP2B6-2.2kb) transfected cell line, derived from human hepatoma (HepG2) cells, was utilized for the duration of the quantitative high-throughput screens. The HepG2-CYP2B6-hCAR cells were dispensed at 2500 cells/4 uL/well in 1536-well white solid bottom plates using a Multidrop Combi. After the assay plates were incubated at 37 C/5% CO2 for 4 hrs, 23 nL of compounds at 15 concentrations (from 5-48 columns) or positive control (from 1 to 4 columns) were transferred to the assay plates using a Pintool station. One uL of CITCO (final concentration = 50 nM) was added, using a Flying Reagent Dispenser, inside each well. After a 23 hr incubation period at 37 C/5% CO2, 1 uL of CellTiter-Fluor reagent was added into each well of the assay plates using a Flying Reagent Dispenser. The fluorescence intensity in the plates was then measured using a ViewLux plate reader.
# Potency means the concentration at half of the fitted maximal effect.
row,SMILES,Potency
1,CCCCCCCCC(=O)NCc1ccc(O)c(OC)c1,inactive
2,N#Cc1cc(Br)c(O)c(Br)c1,inactive
3,C[C@]12CCC(=O)C[C@@H]1CC[C@@H]1[C@@H]2CC[C@]2(C)[C@@H](O)CC[C@@H]12,inactive
4,CN(C)C(=O)Nc1ccc(Cl)cc1,inactive
5,CCCCN(CCCC)N=O,inactive
6,Nc1c(Cl)cc([N+](=O)[O-])cc1Cl,inactive
7,Cc1cccc(N)c1N,inactive
8,CC1(C)C(C=C(Cl)Cl)C1C(=O)OC(C#N)c1cccc(Oc2ccccc2)c1 (stereo not given),inactive
9,O=C1C=CC(=O)C=C1,inactive
10,O=[N+]([O-])c1c(Cl)c(Cl)c(Cl)c(Cl)c1Cl,inactive
11,CCCCC(CC)COC(=O)Cl (stereo not given),inactive
12,CCCCOCCOP(=O)(OCCOCCCC)OCCOCCCC,inactive
13,CC(C)N(C(=O)SCC(Cl)=C(Cl)Cl)C(C)C,inactive
14,Nc1ccncc1,inactive
15,CC(C)Oc1cc(-n2nc(C(C)(C)C)oc2=O)c(Cl)cc1Cl,inactive
16,C#C[C@]1(O)CC[C@H]2[C@@H]3CCC4=CC(=O)CC[C@]4(C)[C@H]3CC[C@@]21C,inactive
17,O=C(NC(=O)c1c(F)cccc1F)Nc1ccc(Cl)cc1,inactive
18,CCCCC(CC)COC(=O)c1ccc(C(=O)OCC(CC)CCCC)c(C(=O)OCC(CC)CCCC)c1 (stereo not given),inactive
19,C[C@]12CCC(=O)C(O)=C1CC[C@@H]1[C@@H]2CC[C@]2(C)C(=O)CC[C@@H]12,inactive
20,CCOCN(C(=O)CCl)c1c(C)cccc1CC,inactive

row,SMILES,Potency
1,CCCCCCOC(=O)c1ccccc1C(=O)OCCCCCC,inactive
2,C=CCc1ccc(OC)cc1,inactive
3,S=C1NCCN1,inactive
4,O=S(=O)(Oc1ccc(Cl)cc1)c1ccc(Cl)cc1,inactive
5,COP(=O)(OC)OC,inactive
6,NNC(N)=S,63.5 µM (active)
7,Oc1ccc(-c2ccccc2)cc1,inactive
8,Oc1cc(Cl)c(Cl)cc1Cl,inactive
9,CCC(CC)Nc1c([N+](=O)[O-])cc(C)c(C)c1[N+](=O)[O-],inactive
10,Cc1ccccc1[N+](=O)[O-],inactive
11,COc1ccc(C=O)cc1,inactive
12,N#CC(Br)Br,inactive
13,O=P(O)(O)CCCl,inactive
14,Brc1ccc(Oc2cc(Br)c(Br)cc2Br)c(Br)c1,inactive
15,O=[N+]([O-])c1cccc2ccccc12,inactive
16,CCN(CC)C(=O)SCc1ccc(Cl)cc1,inactive
17,c1cc(OCC2CO2)ccc1Cc1ccc(OCC2CO2)cc1 (stereo not given),inactive
18,O=C(CCl)c1ccccc1,inactive
19,Nc1ccc(Cl)c(Cl)c1,inactive
20,CCOC(=S)S,32.6 µM (active)

# Reference: PubChem BioAssay (Tox21)
